Percent Effect data for 17 compounds are collected here from ChEMBL document CHEMBL3988442, “University of Dundee, Small-Polar-MMV Screening Library” (2021).

The target of test [1] is T1, Aspartate--tRNA(Asp/Asn) ligase (Mycobacterium tuberculosis (strain ATCC 25618 / H37Rv)) (UniProt P9WFW3). Also: in the data most compounds retested in dose-response had high values.
T1 sequence (whole entry): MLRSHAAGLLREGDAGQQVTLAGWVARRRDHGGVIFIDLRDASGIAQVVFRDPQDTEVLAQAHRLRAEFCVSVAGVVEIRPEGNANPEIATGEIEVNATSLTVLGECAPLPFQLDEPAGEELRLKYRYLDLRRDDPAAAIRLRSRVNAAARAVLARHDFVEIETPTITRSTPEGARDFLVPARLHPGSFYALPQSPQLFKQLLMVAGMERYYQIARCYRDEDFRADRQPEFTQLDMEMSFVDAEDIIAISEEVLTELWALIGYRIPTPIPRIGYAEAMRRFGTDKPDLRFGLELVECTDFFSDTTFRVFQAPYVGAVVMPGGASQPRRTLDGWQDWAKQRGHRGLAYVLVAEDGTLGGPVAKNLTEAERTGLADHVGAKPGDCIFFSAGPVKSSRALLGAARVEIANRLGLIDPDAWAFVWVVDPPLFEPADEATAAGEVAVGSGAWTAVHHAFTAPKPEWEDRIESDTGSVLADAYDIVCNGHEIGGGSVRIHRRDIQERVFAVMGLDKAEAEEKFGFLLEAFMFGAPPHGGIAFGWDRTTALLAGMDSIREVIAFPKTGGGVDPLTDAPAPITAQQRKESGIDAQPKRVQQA
In words: Assay for Asp RNA synthetase-1 from Mycobacterium tuberculosis. The format is functional. Further details: scale not given: direction of the effect not stated beside the values. Conditions: 30 µM.

Test [2] has as its target Shiga toxin 2 (Escherichia coli O157:H7) (UniProt P09385+P09386). The test is described as follows: E. coli 0.157:H7 Shiga Toxin SOP - stx2 screening assay. The class given is functional. Further details: scale not given: direction of the effect not stated beside the values. The settings on record: 30 µM.

Molecules are shown by their SMILES.

As for `COc1c(C)cnc(CN2CCC(C(=O)N(C)C)CC2)c1C`, the Percent Effect in test [1] is -0.91%; in test [2] it was 10.2%.

For the compound `CSCCCN1CCn2nc(CNC(C)=O)cc2C1`, the values for the Percent Effect in test [1] and in test [2] were 3.05% and -62.7%, respectively.

Turning to `O=C(c1ccc(F)c(F)c1)N1CCCC(Nc2ccc(F)cc2)C1` (centres undefined), the Percent Effect in test [1] came out at 0.212%; in test [2], 11.2%.

For `O=C(CSc1ccc(F)c(F)c1)NS(=O)(=O)c1ccc2c(c1)OCCO2`, the values for the Percent Effect in test [1] and in test [2] were 3.35% and 10.6%, respectively.

Consider `C[C@@H]1C[C@@H]2CCN(C(=O)c3cnccn3)C[C@H]2O1`, for which the figures for the Percent Effect in test [1] and in test [2] were 0.69% and -15.2%, respectively.

For `CC1c2ncc(COc3cccnc3)n2CCN1C(=O)C1=CCCC1` (centres undefined), the Percent Effect in test [1] was -4.09%; in test [2], -30.8%.

On to `COc1ccc(C[C@H]2CN(c3nnc(C)s3)CC[C@@H]2OC)cc1`, for which the Percent Effect in test [1] was 7.75%; in test [2] it was -17.5%.

`Cc1cnn(CC2CCCN2C(=O)CCc2nc3ccccc3[nH]2)c1` (centres undefined): the Percent Effect in test [1] is -0.857%; in test [2], -31.6%.

Take `Cc1cc(CN2CCCC2c2c(C)nn(C)c2Cl)no1` (centres undefined): the Percent Effect in test [1] was -1.57%; in test [2], 8.59%.

With `O=C(C1=CCCCC1)N1CCC2(CC1)COC(COc1ccccn1)C2` (centres undefined), the Percent Effect in test [1] was 0.351%; in test [2], -19.1%.

As to `CCc1n[nH]c(C2CN(CCc3ccncc3)CCO2)n1` (centres undefined), the values for the Percent Effect in test [1] and in test [2] were -1.5% and 11.6%, respectively.

Consider `CCCn1[nH]cc/c1=N\C(=O)CN1CCc2cnc(CC)nc2C1`, for which the Percent Effect in test [1] was 5.8%; in test [2], -6.51%.

With `Cc1nccn1-c1cc(CNC(=O)CCC2CCCO2)ccn1` (centres undefined), the Percent Effect is 2.98% in test [1] and 2.2% in test [2].

As to `CS(=O)(=O)N1CCC(NC(=O)COc2ccc(Cl)c(Cl)c2)CC1`, the Percent Effect in test [1] is 1.23%; in test [2], -20.3%.

`CC(O)CN1CCN(Cc2nnc(C3CC3)o2)CC1` (centres undefined): the Percent Effect in test [1] was 0.971%; in test [2], -17.9%.

`CCN(c1ccc(C(=O)N2CCCC(C)C2)cc1)S(=O)(=O)CC` (centres undefined): the Percent Effect in test [1] was -3.34%; in test [2], -10.8%.

With `CC(C)c1ncc2c(n1)CN(Cc1ccc(C(N)=O)cc1)CC2`, the figures for the Percent Effect in test [1] and in test [2] were -0.3% and -42.6%, respectively.
